# Assay results published in PubChem BioAssay AID777 (Sanford-Burnham Center for Chemical Genomics, 2007).
# Hit rate of the full screen: of about 96,000 compounds, about 19,000 (20%) were called active. Not all results are given here. Unmarked numbers belong to inactive results.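 The calls were made as follows: active = blocking of liver enzyme CYP2C9 beyond about 50% at 5 µM (limit read from the data); inactive = the rest.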
# Biological target: Cytochrome P450 2C9 (Homo sapiens) (UniProt P11712)
# Sequence (P11712 whole entry, looked up): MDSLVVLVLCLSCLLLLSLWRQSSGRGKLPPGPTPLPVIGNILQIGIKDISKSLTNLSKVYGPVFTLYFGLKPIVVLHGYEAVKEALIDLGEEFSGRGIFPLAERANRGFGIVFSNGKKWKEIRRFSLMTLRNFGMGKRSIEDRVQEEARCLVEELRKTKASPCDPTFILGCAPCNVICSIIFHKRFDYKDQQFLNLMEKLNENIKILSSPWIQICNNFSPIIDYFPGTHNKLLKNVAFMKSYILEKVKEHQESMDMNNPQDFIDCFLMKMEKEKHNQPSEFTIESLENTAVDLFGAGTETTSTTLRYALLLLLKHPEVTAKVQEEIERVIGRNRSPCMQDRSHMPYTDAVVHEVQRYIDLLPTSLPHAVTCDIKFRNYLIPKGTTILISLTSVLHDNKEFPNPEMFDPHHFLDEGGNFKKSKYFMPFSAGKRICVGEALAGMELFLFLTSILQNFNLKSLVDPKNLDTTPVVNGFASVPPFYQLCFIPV
# Experiment: blockers of cytochrome P450 2C9 activity – biochemical, luminescence, ADME assay, primary screen (AID 777)
# Conditions: CYP2C9 Supersomes, luciferin-H conversion, at 5 µM, active compounds read high
row,SMILES,inhibition
1,Cc1ccc(-c2nn(C(C)(C)C)c3ncnc(N)c23)cc1,25.5%
2,COC(=O)c1c(-c2ccc(C)cc2)csc1N,31.9%
3,CCC(=O)NC(Nc1nc2ccc(C)cc2s1)(C(=O)OC)C(F)(F)F (stereo not drawn),97% (active)
4,Cc1cccc(NC(=O)N(Cc2cc3cc(C)cc(C)c3[nH]c2=O)CC2COCCO2)c1 (stereo not drawn),85.5% (active)
5,COC(=O)C(NC(=O)c1ccc(OC)cc1)(Nc1ncc(S(=O)(=O)c2ccc([N+](=O)[O-])cc2)s1)C(F)(F)F (stereo not drawn),66.3% (active)
6,CC(C)C(NC(=O)c1ccc(Cl)cc1)C(=O)O (stereo not drawn),-5.3%
7,CCN1C(=O)/C(=C\N2CCN(c3cccc(Cl)c3)CC2)SC1=S,4.9%
8,COCCn1c(SCc2nc3cc(OC)c(OC)cc3c(=O)[nH]2)nnc1-c1ccncc1,-18.5%
9,COC(=O)c1ccc(OCC(=O)NC(C)(C)C)cc1,14.1%
10,Cc1ccc(NC(=O)CS(=O)CC(=O)N(c2ccccc2)C(C)C(=O)NC2CCCC2)cc1 (stereo not drawn),77.9% (active)
11,CCOC(=O)c1c(NC(=O)c2ccc(N3CCOCC3)c([N+](=O)[O-])c2)sc(C)c1C,7.5%
12,CC(=O)Nc1ccc(C(=O)CSc2nnc(Cc3ccccc3)o2)cc1,33.3%
13,CCOc1ccc(NC(=O)CCC(=O)n2nc(C)cc2C)cc1,5.6%
14,CCOC(=O)C1CCCN(C(=O)c2ccc(CS(=O)(=O)c3ccc(Br)cc3)o2)C1 (stereo not drawn),49.8%
15,CCOC(=O)C(C)Sc1nc2ccccc2c(=O)n1CC1CCCCC1 (stereo not drawn),78.8% (active)
16,O=C(C(Cc1ccccc1)n1cccc1)N1CCN(C2CCCCC2)CC1 (stereo not drawn),94% (active)
17,O=C(O)C1CCCN1S(=O)(=O)c1ccc2c(c1)CCC2 (stereo not drawn),-48.8%
18,CC1(C)Oc2ccc(C(=O)N3CCOCC3)cc2N(CC(=O)Nc2ccccc2)C1=O,45.6%
19,Cn1c(/C(C#N)=C2/CCCCCN2)nc2ccccc21,29.5%
20,CS(=O)(=O)N(CC(=O)N1CCN(c2cccc(Cl)c2)CC1)c1ccccc1,54.7% (active)
21,CS(=O)(=O)N1CCN(c2cccc(Cl)n2)CC1,19.9%
22,CCSC1(SCC)N=C(N)C2(C#N)C(c3ccccc3)NC(C)=CC12C#N (stereo not drawn),6.1%
23,CC(C)c1ccc(N2CCN(C(=O)c3ccccc3NC(=O)/C=C(\C(=O)O)c3ccccc3)CC2)cc1,18%
24,Cc1cccc(-n2nc3c(c2NC(=O)c2ccc(Br)o2)CSC3)c1C,72.3% (active)

row,SMILES,inhibition
1,CCSC(C)CC1C/C(=N/O)c2c(C)noc2C1 (stereo not drawn),61.3% (active)
2,CCCc1[nH]nc2c1C(c1ccc(OC)c(Cn3nc(C)c(Br)c3C)c1)C(C#N)=C(N)O2 (stereo not drawn),11.8%
3,CCOC(=O)CSc1nc2sc3c(c2c(=O)[nH]1)CC(C)(C)OC3,15.3%
4,CCn1c(SCC(=O)Nc2nccs2)nnc1-c1ccncc1,28%
5,Cc1cccc(-c2noc(-c3ccc(F)cc3)n2)c1,8.5%
6,COc1cccc(C(=O)Nc2ccc(N3CCCC3)cc2)c1,11.9%
7,CC(=O)NS(=O)(=O)c1ccccc1,0.2%
8,COc1ccc(C(=O)CN(C(=O)c2ccc(Cl)cc2)N2C(=O)c3ccccc3C2=O)cc1,49.5%
9,O=C(COc1cccc(-n2cnnn2)c1)NCCC1=CCCCC1,79.4% (active)
10,COC(=O)[C@H](Cc1ccccc1)NC(=O)Nc1ccc(S(N)(=O)=O)cc1,1.6%
11,Cc1ccc2c(C(=O)CN3CCCC3)c(C)[nH]c2c1,49.7%
12,O=C(CN1C(=O)COc2ccccc21)NCCN1CCc2ccccc2C1,25%
13,Cc1ccc2oc(=O)c3cnn(CC(=O)N(Cc4ccco4)C4CCCCC4)c3c2c1,19.5%
14,CCC(C)NC(=O)C1CCC(=O)N1Cc1ccc(C)cc1 (stereo not drawn),3.2%
15,CC(C)C(=O)Nc1nnc(Sc2ccc(N(C)C)cc2)s1,-3.9%
16,Cc1ccc(-c2nnc(C)c(N3CC(C)OC(C)C3)n2)cc1 (stereo not drawn),17.3%
17,Cc1ccc(S(=O)(=O)N2CC(=O)Nc3ccccc32)cc1C,-50.4%
18,Cc1ccc(OCCCC(=O)Nc2ccc(N3CCOCC3)cc2)cc1,15.2%
19,CC(=O)Nc1cccc(NC(=O)c2c(-c3ccccc3)noc2C)c1,74.3% (active)
20,CN(c1nc2ccccc2n2c(-c3ccco3)nnc12)S(=O)(=O)c1ccccc1,15.3%
21,CC(C)OCCCNc1ncnc2c1[nH]c1ccc(F)cc12,29.6%
22,CCCCOCCCNC(=O)c1ccccc1OCC,-187%
23,COc1ccccc1NC(=O)CC(NCCN(C)C)C(=O)O (stereo not drawn),-1.4%
24,COc1ccc(C2CC(c3ccc(Cl)cc3Cl)Nc3nc(N)nn32)cc1OC (stereo not drawn),9.8%
